Calls of active or inactive are those of the source. Rule for the calls: active = hit-call score of the fitted dose curve at least 0.9, where 1 is the maximum; inactive = score below 0.9.
Columns and labels:
[1] = ATG_GLI_CIS: Attagene CIS-FACTORIAL HepG2 Assay for human Zinc Finger Protein GLI1 (AID 2282945); conditions: HepG2, Attagene cis-factorial reporter mRNA, GLI element; actives raise or lower the signal
Outline: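 HepG2 cells transiently transfected with cis-promoter multiplexed reporter units report endogenous transcription factor activity. After 24 h chemical exposure, reporter mRNA was quantified by RT-PCR, 6-FAM labelling, HpaI digestion and capillary electrophoresis, with bidirectional fitting against DMSO.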

[2] = ATG_GRE_CIS: Attagene CIS-FACTORIAL HepG2 Assay for human Glucocorticoid Response Elements (GRE) (AID 2282947); conditions: HepG2 GRE cis-reporter, Attagene multiplex mRNA; actives raise or lower the signal
Outline: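 HepG2 cells transiently transfected with multiple cis-promoter reporter units measure endogenous TF activity; 24 h compound exposure. Reporter mRNA quantified by RT-PCR, FAM labelling, HpaI digestion and capillary electrophoresis; bidirectional fit vs DMSO baseline.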

[3] = ATG_ISRE_CIS: Attagene CIS-FACTORIAL HepG2 Assay for human Interferon Regulatory Factor 1 (IRF1) binding to an Interferon-Stimulated Response Element (ISRE) (AID 2282948); conditions: HepG2 ISRE cis-reporter (Attagene), mRNA transcription readout; actives raise or lower the signal
Outline: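 Cell-based cis-reporter assay; HepG2; 24 h exposure; reporter mRNA by RT-PCR plus capillary electrophoresis fluorescence; activity in either direction scored relative to DMSO.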

[4] = ATG_M_32_CIS: Attagene CIS-FACTORIAL HepG2 Assay for M32 Transcription Factor (Internal Marker) (AID 2282949); conditions: HepG2 Attagene cis-factorial M32 reporter, mRNA; actives raise or lower the signal;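 note: background control marker of the multiplexed CIS panel rather than a real target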
Outline: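 Internal background marker read-out: RT-PCR/capillary electrophoresis fluorescence of reporter transcripts from transiently transfected HepG2 cells after 24 h chemical exposure. Activity fitted bidirectionally relative to DMSO negative control.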

[5] = ATG_M_06_CIS: Attagene CIS-FACTORIAL HepG2 Assay for M06 Transcription Factor (Internal Marker) (AID 2282950); conditions: HepG2 Attagene CIS-FACTORIAL M06 internal marker reporter; actives raise or lower the signal
Outline: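 Terse: HepG2, transient MRTU transfection (FuGene 6), 24 h dosing; total RNA, oligo(dT) RT, PCR, FAM label, HpaI cut, capillary electrophoresis; bidirectional fit vs DMSO baseline; background-control endpoint.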

[6] = target: Hypoxia-inducible factor 1-alpha (Homo sapiens) (UniProt Q16665); assay: ATG_HIF1a_CIS: Attagene CIS-FACTORIAL HepG2 Assay for human Hypoxia Inducible Factor 1 (HIF1A) (AID 2282951); conditions: HepG2 Attagene cis-factorial HIF1a reporter transcription; actives raise or lower the signal
Hypoxia-inducible factor 1-alpha (Homo sapiens), sequence (Q16665 whole entry, looked up): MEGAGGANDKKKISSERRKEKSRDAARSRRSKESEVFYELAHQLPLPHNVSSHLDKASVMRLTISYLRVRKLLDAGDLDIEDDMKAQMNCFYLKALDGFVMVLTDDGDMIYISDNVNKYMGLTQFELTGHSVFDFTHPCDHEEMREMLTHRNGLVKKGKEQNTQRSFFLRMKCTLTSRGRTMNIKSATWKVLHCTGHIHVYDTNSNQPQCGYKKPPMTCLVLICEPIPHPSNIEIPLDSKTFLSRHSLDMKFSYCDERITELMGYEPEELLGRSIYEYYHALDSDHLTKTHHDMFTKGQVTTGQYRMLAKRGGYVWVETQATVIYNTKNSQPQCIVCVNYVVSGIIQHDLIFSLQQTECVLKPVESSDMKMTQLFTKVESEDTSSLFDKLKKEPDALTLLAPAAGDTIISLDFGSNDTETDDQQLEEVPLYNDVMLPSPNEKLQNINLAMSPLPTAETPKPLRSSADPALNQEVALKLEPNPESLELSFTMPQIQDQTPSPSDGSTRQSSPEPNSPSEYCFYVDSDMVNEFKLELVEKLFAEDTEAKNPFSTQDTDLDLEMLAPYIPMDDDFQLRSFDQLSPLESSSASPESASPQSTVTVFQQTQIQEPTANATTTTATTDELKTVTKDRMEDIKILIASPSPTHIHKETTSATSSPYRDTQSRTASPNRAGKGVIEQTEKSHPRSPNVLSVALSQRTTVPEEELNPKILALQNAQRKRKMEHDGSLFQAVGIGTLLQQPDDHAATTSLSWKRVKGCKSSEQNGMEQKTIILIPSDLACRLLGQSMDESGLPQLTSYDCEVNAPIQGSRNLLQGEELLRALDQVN
Outline: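 HepG2 cells transiently transfected with multiple cis-regulated reporter transcription units measure endogenous transcription factor activity. After 24 h exposure, reporter mRNA is quantified by RT-PCR with 6-FAM labelling, HpaI digestion and capillary electrophoresis. Bidirectional fitting against DMSO.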

[7] = target: Hepatocyte nuclear factor 6 (Homo sapiens) (UniProt Q9UBC0); assay: ATG_HNF6_CIS: Attagene CIS-FACTORIAL HepG2 Assay for human Hepatocyte Nuclear Factor 6 (HNF6) (AID 2282952); conditions: HepG2 Attagene cis-factorial HNF6 reporter transcription; actives raise or lower the signal
Hepatocyte nuclear factor 6 (Homo sapiens), sequence (Q9UBC0 whole entry, looked up): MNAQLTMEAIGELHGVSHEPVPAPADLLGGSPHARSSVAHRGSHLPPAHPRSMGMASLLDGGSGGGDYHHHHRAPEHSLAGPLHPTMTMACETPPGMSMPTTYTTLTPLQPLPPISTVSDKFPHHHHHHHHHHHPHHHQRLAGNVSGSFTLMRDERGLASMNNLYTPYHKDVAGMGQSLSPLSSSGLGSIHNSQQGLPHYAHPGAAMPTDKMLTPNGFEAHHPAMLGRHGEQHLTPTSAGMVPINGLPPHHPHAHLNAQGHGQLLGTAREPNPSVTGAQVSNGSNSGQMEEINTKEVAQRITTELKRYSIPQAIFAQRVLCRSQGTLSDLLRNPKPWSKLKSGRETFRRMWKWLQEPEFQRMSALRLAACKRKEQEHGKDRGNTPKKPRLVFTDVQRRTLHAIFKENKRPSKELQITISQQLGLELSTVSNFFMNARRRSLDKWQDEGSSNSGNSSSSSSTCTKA
Outline: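 HepG2 cells transiently transfected with cis-element-driven multiple reporter transcription units, dosed 24 h; reporter mRNA quantified by RT-PCR, FAM primer extension, HpaI digestion and capillary electrophoresis; bidirectional fit versus DMSO baseline.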

[8] = target: Heat shock factor protein 1 (Homo sapiens) (UniProt Q00613); assay: ATG_HSE_CIS: Attagene CIS-FACTORIAL HepG2 Assay for human Heat Shock Transcription Factor 1 (HSE) (AID 2282953); conditions: HepG2 HSE cis-reporter, Attagene RNA transcription; actives raise or lower the signal
Heat shock factor protein 1 (Homo sapiens), sequence (Q00613 whole entry, looked up, the tested form may be a part): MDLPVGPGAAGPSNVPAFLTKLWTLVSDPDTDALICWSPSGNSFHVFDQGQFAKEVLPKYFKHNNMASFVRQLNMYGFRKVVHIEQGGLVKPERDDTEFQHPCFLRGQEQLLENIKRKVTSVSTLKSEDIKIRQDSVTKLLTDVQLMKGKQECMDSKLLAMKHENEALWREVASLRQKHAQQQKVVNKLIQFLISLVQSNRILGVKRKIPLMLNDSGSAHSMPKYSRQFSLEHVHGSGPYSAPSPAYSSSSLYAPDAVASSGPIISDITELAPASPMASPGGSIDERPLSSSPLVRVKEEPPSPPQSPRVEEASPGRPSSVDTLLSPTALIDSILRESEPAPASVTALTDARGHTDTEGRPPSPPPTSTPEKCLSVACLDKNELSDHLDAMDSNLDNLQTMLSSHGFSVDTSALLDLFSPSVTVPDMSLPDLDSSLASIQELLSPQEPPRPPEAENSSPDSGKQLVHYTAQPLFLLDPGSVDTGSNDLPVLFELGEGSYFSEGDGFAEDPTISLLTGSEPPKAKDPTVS
Outline: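 Read-out: fluorescence of reporter-specific RT-PCR fragments separated by capillary electrophoresis. HepG2 carrying transfected cis-element reporter units; 24 h dosing; activity fitted in both directions relative to DMSO baseline.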

[9] = ATG_MRE_CIS: Attagene CIS-FACTORIAL HepG2 Assay for human Metal Responsive Element (MRE) (AID 2282954); conditions: HepG2 MRE cis-reporter transcription, Attagene multiplex; actives raise or lower the signal
Outline: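 HepG2 cells transiently transfected with multiple cis-element reporter units measure endogenous MTF1-driven transcription. After 24 h compound exposure, reporter mRNA is quantified by RT-PCR with 6-FAM labelling, HpaI digestion and capillary electrophoresis; bidirectional fits versus DMSO.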

[10] = ATG_PBREM_CIS: Attagene CIS-FACTORIAL HepG2 Assay for human Phenobarbital-responsive Enhancer Module (PBREM) (AID 2282955); conditions: HepG2 PBREM cis-reporter, Attagene multiplexed transcription; actives raise or lower the signal
Outline: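 HepG2 cells transiently transfected with multiple cis-regulated reporter units measure endogenous transcription factor activity; 24 h compound exposure. Reporter mRNA quantified by RT-PCR, fluorescent labelling, HpaI digestion and capillary electrophoresis; bidirectional fit versus DMSO.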

[11] = target: Paired box protein Pax-6 (Homo sapiens) (UniProt P26367); assay: ATG_Pax6_CIS: Attagene CIS-FACTORIAL HepG2 Assay for human Paired Box 6 (PAX6) (AID 2282956); conditions: HepG2 CIS-FACTORIAL PAX6 reporter transcription, RNA readout; actives raise or lower the signal
Paired box protein Pax-6 (Homo sapiens), sequence (P26367 whole entry, looked up): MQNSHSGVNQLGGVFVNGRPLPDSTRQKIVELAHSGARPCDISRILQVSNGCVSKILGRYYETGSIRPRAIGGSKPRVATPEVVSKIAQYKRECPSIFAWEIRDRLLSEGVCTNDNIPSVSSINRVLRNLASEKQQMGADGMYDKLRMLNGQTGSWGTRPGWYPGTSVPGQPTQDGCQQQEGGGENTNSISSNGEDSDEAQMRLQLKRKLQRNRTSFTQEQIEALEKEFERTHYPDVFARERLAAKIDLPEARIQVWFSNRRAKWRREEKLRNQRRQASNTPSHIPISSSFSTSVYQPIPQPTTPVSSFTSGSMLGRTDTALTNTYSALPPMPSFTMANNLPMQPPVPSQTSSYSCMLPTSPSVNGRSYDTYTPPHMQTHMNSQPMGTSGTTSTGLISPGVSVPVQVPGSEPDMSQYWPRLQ
Outline: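 Multiplexed cis-reporter HepG2 system; 24 h treatment; reporter mRNA read by RT-PCR/CE fluorescence; bidirectional fit vs DMSO.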

[12] = ATG_PXRE_CIS: Attagene CIS-FACTORIAL HepG2 Assay for human Pregnane X Receptor Element (PXRE) (AID 2282957); conditions: HepG2 Attagene CIS-FACTORIAL PXRE reporter, mRNA; actives raise or lower the signal
Outline: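 HepG2 cells transiently transfected with cis-regulated multiple reporter transcription units; endogenous factor activity measured as reporter mRNA 24 h after dosing. RT-PCR, fluorescent primer extension, HpaI digestion, capillary electrophoresis; bidirectional fit versus DMSO baseline.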

[13] = ATG_PPRE_CIS: Attagene CIS-FACTORIAL HepG2 Assay for human Peroxisome Proliferator-activated Response Element (PPRE) (AID 2282958); conditions: HepG2 PPRE cis-element reporter, Attagene transcription factor profiling; actives raise or lower the signal
Outline: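 HepG2 cells are transiently transfected with multiplexed cis-promoter reporter units to report endogenous PPAR activity. After 24 h dosing, reporter mRNA is read by RT-PCR and capillary electrophoresis. Fitting is bidirectional against DMSO.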

[14] = ATG_Sox_CIS: Attagene CIS-FACTORIAL HepG2 Assay for human SRY-box transcription factor (SOX) (AID 2282960); conditions: HepG2 Attagene cis-factorial SOX reporter, mRNA; actives raise or lower the signal
Outline: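 HepG2 cells transiently transfected with multiple cis-regulated reporter units, then dosed for 24 h. Reporter mRNA quantified by RT-PCR, fluorescent labelling, HpaI digestion and capillary electrophoresis; bidirectional fit versus DMSO.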

[15] = target: Transcription factor Sp1 (Homo sapiens) (UniProt P08047); assay: ATG_Sp1_CIS: Attagene CIS-FACTORIAL HepG2 Assay for human Specificity Protein 1 (Sp1) (AID 2282961); conditions: HepG2 Sp1 cis-reporter transcription, actives raise or lower the signal
Transcription factor Sp1 (Homo sapiens), sequence (P08047 whole entry, looked up): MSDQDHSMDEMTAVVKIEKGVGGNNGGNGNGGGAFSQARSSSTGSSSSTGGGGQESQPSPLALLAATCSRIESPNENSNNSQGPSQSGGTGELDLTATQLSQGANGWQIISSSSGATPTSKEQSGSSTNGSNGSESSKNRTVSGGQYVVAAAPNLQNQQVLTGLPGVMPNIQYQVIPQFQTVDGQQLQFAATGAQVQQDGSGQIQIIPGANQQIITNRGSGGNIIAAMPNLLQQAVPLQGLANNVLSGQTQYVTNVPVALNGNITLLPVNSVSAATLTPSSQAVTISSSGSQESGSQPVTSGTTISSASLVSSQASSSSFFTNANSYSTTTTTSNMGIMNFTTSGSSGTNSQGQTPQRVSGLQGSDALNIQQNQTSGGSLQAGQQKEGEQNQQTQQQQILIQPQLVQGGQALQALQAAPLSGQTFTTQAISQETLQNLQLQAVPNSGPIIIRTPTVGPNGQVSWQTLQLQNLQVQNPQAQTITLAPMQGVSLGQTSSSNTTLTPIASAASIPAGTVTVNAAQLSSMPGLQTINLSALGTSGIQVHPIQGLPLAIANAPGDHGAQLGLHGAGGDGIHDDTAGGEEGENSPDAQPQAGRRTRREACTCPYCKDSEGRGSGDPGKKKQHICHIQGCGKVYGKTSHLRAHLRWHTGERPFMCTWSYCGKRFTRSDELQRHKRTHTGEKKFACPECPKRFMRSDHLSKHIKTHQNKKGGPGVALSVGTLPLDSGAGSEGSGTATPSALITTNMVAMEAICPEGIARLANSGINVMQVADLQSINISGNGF
Outline: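 HepG2 cells transiently transfected with multiplexed cis-regulated reporter constructs, chemical exposure 24 h. Reporter mRNA quantified by RT-PCR with capillary electrophoresis; bidirectional fit relative to DMSO.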

[16] = ATG_SREBP_CIS: Attagene CIS-FACTORIAL HepG2 Assay for human Sterol Regulatory Element Binding (SREBP) (AID 2282962); conditions: HepG2 Attagene cis-factorial SREBP reporter, mRNA; actives raise or lower the signal
Outline: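 mRNA induction of transfected cis-promoter reporters in HepG2 cells, 24 h post-dose. Detection: RT-PCR with 6-FAM-labelled products, HpaI digest, capillary electrophoresis. DMSO served as negative control and baseline.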

[17] = target: Signal transducer and activator of transcription 3 (Homo sapiens) (UniProt P40763); assay: ATG_STAT3_CIS: Attagene CIS-FACTORIAL HepG2 Assay for human Signal Transducer and Activator of Transcription 3 (STAT3) (AID 2282963); conditions: HepG2, Attagene cis-factorial STAT3 reporter transcription; actives raise or lower the signal
Signal transducer and activator of transcription 3 (Homo sapiens), sequence (P40763 whole entry, looked up): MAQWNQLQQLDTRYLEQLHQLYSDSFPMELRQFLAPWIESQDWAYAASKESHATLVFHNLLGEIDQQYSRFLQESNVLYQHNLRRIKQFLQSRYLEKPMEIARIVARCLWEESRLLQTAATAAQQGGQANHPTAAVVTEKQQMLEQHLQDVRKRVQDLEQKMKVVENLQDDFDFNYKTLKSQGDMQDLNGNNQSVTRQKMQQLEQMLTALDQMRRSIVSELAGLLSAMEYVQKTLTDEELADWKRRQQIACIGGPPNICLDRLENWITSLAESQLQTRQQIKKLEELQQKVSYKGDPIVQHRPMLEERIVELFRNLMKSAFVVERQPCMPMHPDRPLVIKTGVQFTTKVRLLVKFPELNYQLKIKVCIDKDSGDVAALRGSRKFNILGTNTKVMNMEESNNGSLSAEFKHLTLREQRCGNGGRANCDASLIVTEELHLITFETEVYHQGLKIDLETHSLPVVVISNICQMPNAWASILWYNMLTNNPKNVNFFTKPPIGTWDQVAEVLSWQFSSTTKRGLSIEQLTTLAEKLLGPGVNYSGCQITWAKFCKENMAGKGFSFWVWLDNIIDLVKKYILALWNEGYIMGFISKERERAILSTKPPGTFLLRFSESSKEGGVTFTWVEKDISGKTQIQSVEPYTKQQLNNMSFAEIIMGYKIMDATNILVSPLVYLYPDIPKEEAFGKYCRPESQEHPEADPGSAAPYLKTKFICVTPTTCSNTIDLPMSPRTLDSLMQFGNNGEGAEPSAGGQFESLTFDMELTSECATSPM
Outline: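 HepG2 cells transiently transfected with cis-element-driven multiple reporter transcription units; after 24 h chemical exposure, reporter mRNA measured by RT-PCR, 6-FAM primer-extension labelling, HpaI digestion and capillary electrophoresis. Bidirectional fitting versus DMSO baseline.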

[18] = ATG_RORE_CIS: Attagene CIS-FACTORIAL HepG2 Assay for human RAR-related Orphan Receptor Element (RORE) (AID 2282959); conditions: HepG2 Attagene cis-factorial RORE reporter, mRNA; actives raise or lower the signal
Outline: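 HepG2 cells carrying transiently transfected cis-regulated reporter units; RORE-driven reporter mRNA quantified 24 h post-dosing by RT-PCR, 6-FAM primer extension, HpaI digestion and capillary electrophoresis. Bidirectional fit versus DMSO.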

[19] = ATG_TA_CIS: Attagene CIS-FACTORIAL HepG2 Assay for human TA Basal Promoter (AID 2282964); conditions: HepG2 Attagene CIS-factorial TA basal promoter reporter; actives raise or lower the signal
Outline: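 Transfected HepG2, 24 h compound exposure; RNA → RT-PCR → FAM primer extension → HpaI cut → CE fluorescence. Gain/loss-of-signal fitted against DMSO negative control. Background-control readout.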

[20] = target: Bile acid receptor (Homo sapiens) (UniProt Q96RI1); assay: ATG_IR1_CIS: Attagene CIS-FACTORIAL HepG2 Assay for human Nuclear Receptor Subfamily 1 Group H Member 4 (NR1H4), IR1 submotif (AID 2282946); conditions: IR1 reporter transcription, actives raise or lower the signal
Bile acid receptor (Homo sapiens), sequence (Q96RI1 whole entry, looked up): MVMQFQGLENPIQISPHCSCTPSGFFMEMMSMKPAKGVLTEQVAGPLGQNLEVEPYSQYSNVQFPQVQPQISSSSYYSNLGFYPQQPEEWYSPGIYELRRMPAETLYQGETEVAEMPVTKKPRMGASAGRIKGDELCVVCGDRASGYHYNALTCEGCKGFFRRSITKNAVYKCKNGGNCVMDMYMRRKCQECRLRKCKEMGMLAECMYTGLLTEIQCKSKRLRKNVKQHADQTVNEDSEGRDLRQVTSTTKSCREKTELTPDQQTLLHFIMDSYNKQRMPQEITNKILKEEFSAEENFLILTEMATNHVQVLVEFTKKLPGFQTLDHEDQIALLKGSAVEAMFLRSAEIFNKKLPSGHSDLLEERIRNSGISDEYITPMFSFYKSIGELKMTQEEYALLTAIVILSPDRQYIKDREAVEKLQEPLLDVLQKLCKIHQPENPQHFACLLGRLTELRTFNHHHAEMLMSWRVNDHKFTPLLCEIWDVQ
Outline: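 Transient MRTU transfection, HepG2; 24 h dosing; RNA → RT-PCR → 6-FAM primer extension → HpaI digest → capillary electrophoresis fluorescence. Gain/loss of signal fitted relative to DMSO.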

Measured: AC50

C=Cc1ccc(OC(C)=O)cc1
not listed: [18] | [19] | [20]
inactive: all other assays above

CCCCOC(=O)CCC(C)=O
not listed: [18] | [19] | [20]
inactive: all other assays above

Cc1c(C(=O)c2c[nH]n(C)c2=O)ccc(S(C)(=O)=O)c1C1=NOCC1
active: [12] 14.4 µM
not listed: [20]
inactive: all other assays above

CC(C)C(=O)OCCOc1ccccc1
active: [12] 4.56 µM
not listed: [17] | [20]
inactive: all other assays above

CC(C)COC(=O)CC(C(=O)OCC(C)C)S(=O)(=O)O (configuration not stated)
active: [12] 29.5 µM
not listed: [19] | [20]
inactive: all other assays above

Oc1ccc(/C=C/c2cc(O)cc(O)c2)cc1
active: [3] 100 µM | [10] 100 µM | [13] 100 µM | [16] 26.9 µM | [19] 137 µM
not listed: [2] | [6] | [18]
inactive: all other assays above

CCCCCOC(=O)CCCCC
not listed: [18] | [20]
inactive: all other assays above

CC1C(C)(C)C2=C(C(=O)CCC2)C1(C)C (configuration not stated)
active: [12] 6.01 µM
not listed: [18] | [20]
inactive: all other assays above
